Hit rate of the full screen: of about 65,000 compounds, about 2,100 (3.2%) showed an effect of 50% or more. The median lay at about -52%. The list comes from a sample in which strong results are over-represented; it also holds similar structures and randomly drawn compounds.

This assay deals with Plasmodium falciparum. Kind of assay: Screen against P. falciparum Asexual Blood Stage (ABS), at 5uM. The format is functional, Dd2. To be noted: tested at 5 uM.
In the case of `Cc1ccccc1C1(C(=O)NCCN2CCCC(C)C2)CCOCC1` (stereo not given), the INHIBITION is listed as 88.1%.
As to `Fc1cccnc1N1CCOCC2(CCCNC2)C1` (stereo not given), the INHIBITION is on record as 34.8%.
Then `C[C@H]1CN2C[C@H](O)CC2CN1Cc1ccncc1` (stereo not given in full), with -85.4%; and `NCC1CCN(C2CCN(c3ccc(-c4ccco4)cc3)CC2)C1` (stereo not given), with 91%.
In the case of `O=C(C1CCC1)N1CCO[C@@H]2CNC[C@@H]21` it was -39.2%.
For the compound `Cc1ccc(C(=O)N2CC[C@H]3[C@H]2CCN3CC2CCOCC2)cn1`, the INHIBITION is reported as -131%.
Turning to `CC(C)OCCN(C)CC(c1cccs1)N1CCOCC1` (stereo not given), the INHIBITION was found to be 79.9%.
Then `c1cnc(N2CCOCC3(CNCCO3)C2)nc1` (stereo not given), with -4.23%; and `Cc1cnc(N2CCN3C[C@H](OCc4ccccn4)C[C@H]3C2)nc1`, with -24.1%; and `O=C1CSC(c2ccc(O)cc2)c2c(n(C3CCOCC3)[nH]c2=O)N1` (stereo not given), with -92.3%.
In the case of `Cc1nc(CN2CCCC(CCc3ccccc3C(F)(F)F)C2)no1` (stereo not given), the INHIBITION is listed as 45.9%.
In the case of `CN1CCn2c(-c3cccc(F)c3)cnc2C12CCN(CC1CC1)CC2` it was 76.5%.
`Cc1cccc(CN2CC3C[C@]3(NC(=O)c3cccc(F)c3)C2)n1` (stereo not given in full): the INHIBITION is -65.9%.
Turning to `CO[C@@H]1CCN(Cc2cccs2)[C@@H]2CN(Cc3ccncc3)C[C@@H]21`, the INHIBITION amounted to 53.8%.
With `Oc1cccc(CN2C[C@@H]3CC[C@H]2CN(Cc2cccnc2)C3)c1`, the INHIBITION amounted to -14.5%.
Turning to `Cc1ccc(C(C)NCCc2nccn2Cc2ccccc2)o1` (stereo not given), the INHIBITION is on record as 80.7%.
Regarding `O=C(c1ncccn1)N1C[C@@H]2CN(CC3CC3)CCO[C@@H]2C1`, the INHIBITION is recorded as -14.4%.
In the case of `CN(Cc1cccc(F)c1)C(=O)CS(=O)(=O)Cc1c(Cl)cccc1Cl` it was 82.7%; in that of `Fc1ccc2c(C3=CCN(Cc4nnc(C5CCC5)o4)CC3)c[nH]c2c1`, 83.9%.
Turning to `Clc1cccc2c3c([nH]c12)CCN(Cc1cc2n(n1)CCNC2)C3`, the INHIBITION turned out to be 79.1%.
Regarding `Cc1cnc(N2C[C@H]3CCN(CC4CC4)C[C@@H]3C2)nc1`, the INHIBITION was 40.6%.
Then `C[C@@H]1CN(C2CCOCC2)C[C@]12CCN(c1cccnc1)C2=O`, with -104%; and `Cc1noc(C)c1CN1CC[C@H]2C[C@H](c3nccs3)O[C@@H]2C1`, with -8.14%.
For `CCN1CCN(c2ccc(F)cc2C(C)NCc2ccccn2)CC1` (stereo not given), the INHIBITION is listed as 85.6%.
As for `CCN1CCC2(CC1)CN(CCO)c1ccccc12`, the INHIBITION is -30.2%.
In the case of `COCCN1CCN(Cc2ccncc2)[C@H]2CS(=O)(=O)C[C@H]21`, the INHIBITION is on record as -111%.
Then `O=C(N1CCCO1)[C@@]12CCO[C@@H]1CCN(Cc1cccnc1)C2`, with -54.2%; and `CCN1CCc2[nH]cnc2C12CCN(c1ccc(Cl)cn1)CC2`, with 42.9%.
Then `O=C(Cc1ccccn1)N1CCN2C[C@H](OCCN3CCCC3)C[C@H]2C1`, with 2.21%; and `O=C1NCC2(CCCN(Cc3cccnc3)C2)Oc2ccccc21` (stereo not given), with -134%; and `O=C(Nc1ccc(Cl)cn1)C1CCCN(CCc2ccncc2)C1` (stereo not given), with 71.9%.
In the case of `COc1ccc(CN2C[C@H]3CCC[C@@H](CN(C)C4CC4)[C@H]3C2)cn1` it was 78.2%; in that of `O=C(Nc1ccccc1)C1=NOC2(CCNCC2)C1`, -53.9%.
Take `CCn1ccnc1CN1CCCC1C(=O)Nc1nccs1` (stereo not given): the INHIBITION came out at 85%.
As to `Cc1nc(CO[C@H]2CN(Cc3ccccn3)[C@@H]3CCCO[C@H]23)cs1`, the INHIBITION came to -44.2%.
As to `CC(C)N1CCCC1c1nc(N(C)C)ncc1I` (stereo not given), the INHIBITION is 70.7%.
Then `O=C(NCC(F)(F)F)C1=NOC2(CCCNC2)C1` (stereo not given), with -61.4%; and `O=C(c1cccnc1-n1cncn1)N1CCC(Nc2ccccc2)CC1`, with -86.3%; and `O=C1CO[C@H]2CN(C3CCOCC3)C[C@H]2N1Cc1ccncc1`, with -53.2%.
In the case of `CC(=O)N1CCOCC2(CCCNC2)C1` (stereo not given) it was -96.3%; in that of `COc1c(C)cnc(CN(C)C2CCCCC2)c1C`, 76.7%.
In the case of `CS(=O)(=O)Cc1nc(CN2CC=C(c3ccccc3)CC2)cs1` it was -50.8%; in that of `Fc1ccccc1Sc1ccccc1CNC1=NCCN1`, 77.4%.
As for `COCCN1CCOCC12CCN(C(=O)c1cccnc1)CC2`, the INHIBITION is -95.8%.
In the case of `CCN1CCN(c2ccc(F)cc2C(C)NCc2ccnn2C)CC1` (stereo not given) it was 76.3%; in that of `CCc1cc(CN(C)C(=O)CN2CC(c3ccccc3)CC2=O)on1` (stereo not given), -13.6%.
Take `CCOC(C)c1noc(CN(C)C(=O)C2C(C)(C)C2(C)C)n1` (stereo not given): the INHIBITION is -124%.
In the case of `CSc1ccccc1C(=O)C1CCCN(Cc2ccccn2)C1` (stereo not given) it was -41.1%; in that of `CC(Cc1c(F)cccc1F)NC(=O)NCc1ncnn1C` (stereo not given), -43.1%; in that of `CCC(CNC1CCN(C(=O)N(C)C)CC1)Oc1ccccc1C` (stereo not given), 73.2%.
`Nc1nc2c(c(N3CCCC(c4nnc5ccccn45)C3)n1)CCNC2` (stereo not given): the INHIBITION came out at 84.8%.
Consider `COCC(=O)NC[C@H]1C[C@@H]2CCN1C[C@@H]2CN1CCc2ccccc21`, for which the INHIBITION is listed as 27.2%.
Regarding `COCCN1CCOCC2(C1)CN(C(=O)c1conc1C)CCO2` (stereo not given), the INHIBITION was found to be -10.5%.
In the case of `CCNc1ccnc(CN2CCCC2C(=O)Nc2nccs2)c1` (stereo not given) it was 95.1%; in that of `O=C(c1onc2ccccc12)N1CCC2(CCCNC2)C1` (stereo not given), -59.1%.
In the case of `O=C1CC2(CCNCC2)C(=O)N1c1cccc(F)c1` it was -155%; in that of `O=C1[C@H]2CN(Cc3ccccc3)C[C@H]2CN1c1cncnc1`, -76.5%; in that of `CCN1CCNC(=O)C12CCN(C(=O)c1ccccn1)CC2`, -86.3%.
Then `Cc1nc(CC(=O)N2CCCC(N(C)Cc3ccccc3)C2)cs1` (stereo not given), with -55.85%; and `CC(C)c1ccccc1OCCNC(=O)N1CCC2(CC1)OCCO2`, with -63.2%; and `COc1ccc(C(C)NCc2ccsc2)cc1Cn1cccn1` (stereo not given), with 73.1%.
Regarding `CCN1CCC2(CC1)CC(Nc1ncccn1)CO2` (stereo not given), the INHIBITION is -11%.
In the case of `CN(C)[C@@H]1CN(Cc2cnn(C)c2)[C@@H]2COC[C@H]12` it was -104%; in that of `CC[C@H]1CN2CC[C@H]1C[C@@H]2CNC(=O)Nc1cccc(C(F)(F)F)c1`, -88.1%.
Then `CCOCCN1C[C@H](C(=O)Nc2cccnc2)[C@@H]2CCO[C@@H]2C1`, with -9.46%; and `COc1ccc(C(NCc2cccc(O)c2)C2CC2)cc1` (stereo not given), with 83.6%.
Then `CN(CCO)C[C@@H]1CN(C2CCN(c3ccccc3Cl)CC2)C[C@@H]1CO`, with 79.5%.
Consider `Cc1ccc(CN2CCC3(CC2)CC3CN(C)Cc2cccnc2)o1` (stereo not given), for which the INHIBITION amounted to 70.8%.
Then `C[C@H]1C[C@@H]2CCN(Cc3nccs3)C[C@H]2O1`, with -9.59%; and `COc1cc(CNCC(O)c2ccc(C)cc2)cc2c1OCO2` (stereo not given), with 74%.
